Experimental data taken from PubChem BioAssay (NCATS).
Inconclusive results are not listed. Calls of active or inactive are those of the source. Calls follow the shape of the dose curve; as a rule, active = well fitted inhibition curve with a large enough effect; inconclusive = small, poorly fitted or top-dose-only effect; inactive = flat fitted curve, though single readings scatter. Starred links: 1 amine or outer side, 2 acyl side, 3 side chain; linkers in the order of their positions; H or OH if unused. Positions of bridges follow the written chain, without caps; N, C: chain ends. Non-standard residues stand in square brackets, D forms with d. Residues, ends and D or L forms follow the SMILES beside them. Chains are numbered I, II in the order given. *: point of attachment. Actinocin(9to1) = Cc1c2oc3c(C)ccc(C(=O)[*:1])c3nc-2c(C(=O)[*:2])c(N)c1=O; NMeV = CN[CH](C(=O)O)C(C)C; Nva = CCC[C@H](N)C(=O)O; Cbz = O=C(OCc1ccccc1)*; Sar = CNCC(=O)O

How the values were obtained:
[1] = system: CRL-7250; test: Cytotoxic Profiling of Annotated Libraries Using Quantitative High-Throughput Screening (AID 1296008); details: Five cell lines viability, CellTiter-Glo ATP luminescence, 48-72 h; max response: hits give low values
How it was run: (§1)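 Cells exposed to compounds for 48 or 72 hr at 37 degrees Celsius. Viability read as ATP-coupled luminescence with CellTiter-Glo after 10 min at room temperature.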

[2] = system: HEK293; test: as above; details: Five cell lines viability, CellTiter-Glo ATP luminescence, 48-72 h; max response: hits give low values
How it was run: as §1

[3] = system: HaCat; test: as above; details: Five cell lines viability, CellTiter-Glo ATP luminescence, 48-72 h; max response: hits give low values
How it was run: as §1

[4] = system: KB-3-1; test: as above; details: Five cell lines viability, CellTiter-Glo ATP luminescence, 48-72 h; max response: hits give low values
How it was run: as §1

[5] = system: NIH3T3; test: as above; details: Five cell lines viability, CellTiter-Glo ATP luminescence, 48-72 h; max response: hits give low values
How it was run: as §1

[6] = system: MCC-13; test: qHTS assay to identify novel small-molecules to repurpose for Merkel cell carcinoma treatment (AID 1296009); details: MCC and control cell lines, CellTiter-Glo viability, 72 h; series mostly up to 46 µM
How it was run: (§2)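 Cells were treated for 72 hr at 37 degree celsius with compounds in 8- or 11-point dose response. Viability was read by CellTiter-Glo luminescence, normalized to no-cell (cytotoxicity) and DMSO controls.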

[7] = system: HEK293T; test: as above; details: MCC and control cell lines, CellTiter-Glo viability, 72 h; series mostly up to 44.8 µM
How it was run: as §2
% is scaled to controls: 0 for no effect and ±100 for the full control effect; potency is read from the fitted curve at half-maximal effect.
Also: nearly all actives have a fitted effect of over 60% in size.

NC(=O)Nc1cc(-c2ccc(CN3CCOCC3)cc2)sc1C(N)=O
inactive: Potency [6]
active: Potency [1] 13.2 µM | Potency [2] 5.26 µM | Potency [3] 0.332 µM | Potency [4] 7430 nM | Potency [5] 0.662 µM

COC(=O)[C@H](CCCN=C(N)N)NS(=O)(=O)c1ccc(C)cc1
inactive: outcome [1] | outcome [2] | max response [3] 0.0008% | max response [4] -0.67% | max response [5] 2.63% | Potency [7] | Potency [6]

COc1ccc2cc([S+]([O-])Cc3ncc(C)c(OC)c3C)nc2c1
inactive: outcome [1] | max response [2] 1.45% | max response [3] 3.09% | outcome [4] | max response [5] -6.22% | Potency [6]

C[C@@H](Oc1ccc2[nH]nc(C=Cc3cnn(CCO)c3)c2c1)c1c(Cl)cncc1Cl
active: Potency [1] 11.8 µM | Potency [2] 13.2 µM | Potency [3] 3.32 µM | Potency [4] 418 nM | Potency [5] 3.72 µM | Potency [6] 26.4 µM

CC(=O)[C@]1(O)Cc2c(O)c3c(c(O)c2[C@@H](O[C@H]2C[C@H](N)[C@@H](O)[C@H](C)O2)C1)C(=O)c1ccccc1C3=O
active: Potency [1] 1.48 µM | Potency [2] 0.132 µM | Potency [3] 0.743 µM | Potency [4] 469 nM | Potency [5] 0.264 µM | Potency [6] 0.662 µM

COc1cc([C@@H]2c3cc4c(cc3[C@@H](O[C@@H]3O[C@@H]5CO[C@@H](c6cccs6)O[C@@H]5[C@H](O)[C@@H]3O)[C@H]3COC(=O)[C@H]23)OCO4)cc(OC)c1O
active: Potency [1] 16.6 µM | Potency [2] 0.148 µM | Potency [3] 0.59 µM | Potency [4] 743 nM | Potency [5] 0.132 µM | Potency [6] 1.66 µM

CCC[C@@H](C=O)NC(=O)[C@H](CC(C)C)NC(=O)[C@H](CC(C)C)NC(=O)OCc1ccccc1 (Cbz-Leu-Leu-[Nva]-aldehyde)
active: Potency [1] 4.18 µM | Potency [2] 3.72 µM | Potency [3] 9.35 µM | Potency [4] 2960 nM | Potency [5] 14.8 µM | Potency [6] 3.32 µM

Cc1c2oc3c(C)ccc(C(=O)NC4C(=O)NC(C(C)C)C(=O)N5CCCC5C(=O)N(C)CC(=O)N(C)C(C(C)C)C(=O)OC4C)c3nc-2c(C(=O)NC2C(=O)NC(C(C)C)C(=O)N3CCCC3C(=O)N(C)CC(=O)N(C)C(C(C)C)C(=O)OC2C)c(N)c1=O (centres undefined) (I: TVP[Sar][NMeV] / II: TVP[Sar][NMeV]; ester I:1-I:C, II:1-II:C; linker I:N-II:N via Actinocin(9to1); configuration not given here)
inactive: max response [1] -99.9% | max response [2] -93.3% | max response [3] -104% | max response [5] -100% | Potency [6]
active: Potency [4] 0.0662 nM

COc1cc(C(C)C)c(Oc2cnc(NC(CO)CO)nc2N)cc1I
inactive: max response [1] 3.93% | max response [2] -7.36% | max response [3] -12.7% | max response [4] -2.87% | max response [5] 1.73% | Potency [6]

Cc1cnc(NC(=O)Nc2cc(Br)c(C)cc2OC[C@@H]2CNCCO2)cn1
active: Potency [2] 1.32 µM | Potency [5] 4.18 µM
inactive: max response [1] -18.7% | max response [3] 1.25% | max response [4] -6.69% | Potency [6]

C=CCNC1=C2C[C@@H](C)C[C@H](OC)[C@@H](O)[C@@H](C)C=C(C)[C@H](OC(N)=O)[C@@H](OC)C=CC=C(C)C(=O)NC(=CC1=O)C2=O
active: Potency [1] 0.296 µM | Potency [2] 0.935 µM | Potency [3] 0.59 µM | Potency [4] 105 nM | Potency [5] 0.526 µM | Potency [6] 3.72 µM

N#CC(=C(O)c1ccc(Cl)cc1Cl)c1nc2cc(Cl)ccc2c(=O)[nH]1
inactive: max response [1] -6.32% | max response [2] 1.08% | max response [3] 4.62% | max response [4] 3.32% | max response [5] 1.52% | Potency [6]

CC(C)(C)[N+]([O-])=Cc1ccc(S(=O)(=O)O)cc1S(=O)(=O)O
inactive: max response [1] 1.88% | max response [2] -0.289% | max response [3] -17.9% | max response [4] 9.38% | max response [5] 0.254% | Potency [6]

O=c1ccn([C@@H]2O[C@H](CO)[C@H](O)[C@@H]2F)c(=O)[nH]1
inactive: max response [1] -4.58% | max response [2] -5.58% | max response [3] 4.18% | max response [4] 5.55% | max response [5] 2.94% | Potency [6]

CC(=O)OCC(=O)[C@@]12N=C(C)O[C@H]1C[C@H]1[C@@H]3CCC4=CC(=O)C=C[C@]4(C)[C@@H]3[C@@H](O)C[C@@]12C
inactive: max response [1] 0.387% | max response [2] -6.3% | max response [3] -2.39% | max response [4] 7.6% | max response [5] -3.36% | Potency [6]

COc1ccc(C(C)=O)c(O)c1
inactive: max response [1] -6.37% | max response [2] 0.614% | max response [3] -4.96% | max response [4] 4.34% | max response [5] 2.86% | Potency [6]

CCCCCCCCCCCCc1ccc(S(=O)(=O)Nc2nncs2)cc1
inactive: outcome [1] | outcome [2] | max response [3] -11% | outcome [4] | outcome [5] | Potency [7] | Potency [6]

C#C[C@]1(O)CC[C@@H]2[C@@H]3CCC4=CC(=O)CC[C@@H]4[C@H]3CC[C@@]21CC
inactive: max response [1] -6.84% | max response [2] -8.15% | max response [3] -5.66% | max response [4] -5.98% | max response [5] -8.04% | Potency [6]

C=CC1=C(C(=O)O)N2C(=O)[C@@H](NC(=O)C(=NO)c3csc(N)n3)[C@H]2SC1
inactive: outcome [1] | max response [2] 0.682% | max response [3] 4.35% | max response [4] 4.36% | outcome [5] | Potency [6]

O=c1[nH]c(=O)n([C@H]2C[C@@H](O)[C@@H](CO)O2)cc1C=CBr
inactive: max response [1] -10.9% | max response [2] -1.26% | max response [3] -10.4% | outcome [4] | outcome [5] | Potency [6]

CN(C)CC[C@H](c1ccc(Cl)cc1)c1ccccn1
inactive: outcome [1] | max response [2] -15.3% | max response [3] -31.9% | max response [4] -7.57% | max response [5] -0.393% | Potency [6]

CC[C@H]1OC(=O)[C@H](C)[C@@H](O[C@H]2C[C@@](C)(OC)[C@@H](O)[C@H](C)O2)[C@H](C)[C@@H](O[C@@H]2O[C@H](C)C[C@H](N(C)C)[C@@H]2O)[C@](C)(OC)C[C@@H](C)C(=O)[C@H](C)[C@@H](O)[C@]1(C)O
inactive: max response [1] 4.09% | max response [2] -15.9% | max response [3] 3.25% | max response [4] -5.56% | outcome [5] | Potency [6]

COc1cc2c(cc1OC)[C@@H]1C(=O)c3ccc4c(c3O[C@@H]1CO2)C=CC(C)(C)O4
active: Potency [1] 0.0148 µM | Potency [2] 0.0526 µM
inactive: max response [3] -2.92% | Potency [6]

CC(C)(O)[C@H]1CC[C@@](C)([C@H]2[C@@H](O)C[C@@]3(C)[C@@H]4C[C@H](O[C@@H]5O[C@H](CO)[C@@H](O)[C@H](O)[C@@H]5O)[C@H]5C(C)(C)[C@@H](O[C@@H]6OC[C@@H](O)[C@H](O)[C@@H]6O)CC[C@@]56C[C@@]46CC[C@]23C)O1
inactive: outcome [1] | max response [2] 2.98% | max response [3] -6.06% | max response [4] 2.16% | outcome [5] | Potency [6]
